Hit rate of the full screen: of about 5,500 compounds, about 2,000 (36%) were called active. Roughly 18% stayed inconclusive and do not appear here. Cut-off read from the data, not from the text of the source: active = normalized growth mostly below about 0.91 (no sharp cut-off); inconclusive = no clear call, values can overlap the other calls; inactive = mostly above about 0.92. Some of the results follow.
Assay: chemical genetic growth profiling, strain panel (AID 1159580);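 note: tested at 20 µM; growth read once vehicle control cultures reached saturation at 30 °C; 1 = growth at the plate median or of vehicle wells; lower values mean less growth of the strain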
Conditions: growth OD

Measured: normalized growth

Cc1cn([C@H]2C[C@H](N=[N+]=[N-])[C@@H](CO)O2)c(=O)[nH]c1=O
inactive: S. cerevisiae deletion strains, locus YJR066W, strain TOR1, active compounds read low 0.932 | S. cerevisiae deletion strains, locus YKL009W, strain mrt4, active compounds read low 0.995 | S. cerevisiae deletion strains, locus YKL068W, active compounds read low 1.01 | S. cerevisiae deletion strains, locus YKL085W, strain MDH1 (second series), active compounds read low 1.01 | S. cerevisiae deletion strains, locus YKL085W, strain MDH1, active compounds read low 1.01 | S. cerevisiae deletion strains, locus YKL160W, strain elf1, active compounds read low 0.975 | S. cerevisiae deletion strains, locus YKL190W, strain CNB1, active compounds read low 1.01 | S. cerevisiae deletion strains, locus YKR001C, strain vps1, active compounds read low 1.02 | S. cerevisiae deletion strains, locus YKR026C, strain gcn3, active compounds read low 0.988 | S. cerevisiae deletion strains, locus YKR091W, strain srl3, active compounds read low 0.999 | S. cerevisiae deletion strains, locus YLL001W, strain dnm1, active compounds read low 0.978 | S. cerevisiae deletion strains, locus YLL026W, active compounds read low 0.996 | S. cerevisiae deletion strains, locus YLL041C, strain sdh2, active compounds read low 0.993 | S. cerevisiae deletion strains, locus YLR027C, strain aat2, active compounds read low 0.99 | S. cerevisiae deletion strains, locus YLR039C, strain RIC1, active compounds read low 0.989 | S. cerevisiae deletion strains, locus YLR058C, strain SHM2, active compounds read low 1.01 | S. cerevisiae deletion strains, locus YLR102C, strain apc9, active compounds read low 1.01 | S. cerevisiae deletion strains, locus YLR113W, strain HOG1, active compounds read low 0.936 | S. cerevisiae deletion strains, locus YLR221C, strain rsa3, active compounds read low 1.02 | S. cerevisiae deletion strains, locus YLR258W, strain gsy2, active compounds read low 0.97 | S. cerevisiae deletion strains, locus YLR262C, strain YPT6 (second series), active compounds read low 0.998 | S. cerevisiae deletion strains, locus YLR262C, strain YPT6, active compounds read low 1.01 | S. cerevisiae deletion strains, locus YLR268W, strain sec22, active compounds read low 1 | S. cerevisiae deletion strains, locus YLR320W, strain mms22, active compounds read low 0.981 | S. cerevisiae deletion strains, locus YLR330W, strain CHS5, active compounds read low 1 | S. cerevisiae deletion strains, locus YLR342W, strain FKS1 (second series), active compounds read low 0.991 | S. cerevisiae deletion strains, locus YLR342W, strain FKS1, active compounds read low 1.01 | S. cerevisiae deletion strains, locus YLR357W, strain rsc2, active compounds read low 0.935 | S. cerevisiae deletion strains, locus YLR370C, strain arc18, active compounds read low 0.98 | S. cerevisiae deletion strains, locus YLR371W, strain rom2, active compounds read low 1.01 | S. cerevisiae deletion strains, locus YLR384C, strain iki3, active compounds read low 1 | S. cerevisiae deletion strains, locus YLR418C, strain cdc73, active compounds read low 1.04 | S. cerevisiae deletion strains, locus YML016C, strain PPZ1, active compounds read low 1 | S. cerevisiae deletion strains, locus YML032C, strain rad52, active compounds read low 1.01 | S. cerevisiae deletion strains, locus YML120C, strain ndi1, active compounds read low 1.01 | S. cerevisiae deletion strains, locus YML124C, strain tub3, active compounds read low 1.01 | S. cerevisiae deletion strains, locus YMR058W, strain fet3, active compounds read low 1.02 | S. cerevisiae deletion strains, locus YMR078C, strain ctf18, active compounds read low 1 | S. cerevisiae deletion strains, locus YMR125W, strain sto1, active compounds read low 0.999 | S. cerevisiae deletion strains, locus YMR129W, active compounds read low 0.99 | S. cerevisiae deletion strains, locus YMR205C, strain PFK2, active compounds read low 0.975 | S. cerevisiae deletion strains, locus YMR223W, strain ubp8, active compounds read low 1 | S. cerevisiae deletion strains, locus YMR231W, strain pep5, active compounds read low 1 | S. cerevisiae deletion strains, locus YMR263W, strain SAP30, active compounds read low 1.01 | S. cerevisiae deletion strains, locus YMR307W, strain GAS1, active compounds read low 1.02 | S. cerevisiae deletion strains, locus YNL067W, strain RPL9B, active compounds read low 1.02 | S. cerevisiae deletion strains, locus YNL071W, strain lat1, active compounds read low 1.01 | S. cerevisiae deletion strains, locus YNL153C, strain GIM3, active compounds read low 1 | S. cerevisiae deletion strains, locus YNL183C, strain NPR1, active compounds read low 0.911 | S. cerevisiae deletion strains, locus YNL209W, strain ssb2, active compounds read low 0.994 | S. cerevisiae deletion strains, locus YNL233W, strain BNI4, active compounds read low 0.991 | S. cerevisiae deletion strains, locus YNL248C, strain rpa49, active compounds read low 0.981 | S. cerevisiae deletion strains, locus YNL250W, strain rad50, active compounds read low 1.02 | S. cerevisiae deletion strains, locus YNL271C, strain bni1, active compounds read low 1.02 | S. cerevisiae deletion strains, locus YNL298W, strain CLA4, active compounds read low 1.02 | S. cerevisiae deletion strains, locus YNL307C, strain MCK1, active compounds read low 1.01 | S. cerevisiae deletion strains, locus YNL322C, strain KRE1 (second series), active compounds read low 0.972 | S. cerevisiae deletion strains, locus YNL322C, strain KRE1, active compounds read low 1 | S. cerevisiae deletion strains, locus YNR049C, strain mso1, active compounds read low 0.996 | S. cerevisiae deletion strains, locus YNR052C, strain pop2, active compounds read low 1.01 | S. cerevisiae deletion strains, locus YOL006C, strain TOP1, active compounds read low 1 | S. cerevisiae deletion strains, locus YOL012C, strain htz1 1.05 | S. cerevisiae deletion strains, locus YOL147C, strain pex11, active compounds read low 1.01 | S. cerevisiae deletion strains, locus YOR001W, strain rrp6, active compounds read low 1.02 | S. cerevisiae deletion strains, locus YOR061W, strain CKA2, active compounds read low 1.01 | S. cerevisiae deletion strains, locus YOR069W, strain VPS5, active compounds read low 1.01 | S. cerevisiae deletion strains, locus YOR070C, strain gyp1, active compounds read low 0.998 | S. cerevisiae deletion strains, locus YOR080W, strain dia2, active compounds read low 0.999 | S. cerevisiae deletion strains, locus YOR083W, strain WHI5, active compounds read low 0.946 | S. cerevisiae deletion strains, locus YOR106W, strain vam3, active compounds read low 0.999 | S. cerevisiae deletion strains, locus YOR136W, strain idh2, active compounds read low 1.02 | S. cerevisiae deletion strains, locus YOR144C, strain elg1, active compounds read low 1.01 | S. cerevisiae deletion strains, locus YOR184W, strain ser1, active compounds read low 1.01 | S. cerevisiae deletion strains, locus YOR231W, strain MKK1, active compounds read low 0.982 | S. cerevisiae deletion strains, locus YOR265W, strain rbl2, active compounds read low 1.01 | S. cerevisiae deletion strains, locus YOR270C, strain vph1, active compounds read low 1.06 | S. cerevisiae deletion strains, locus YOR290C, strain snf2, active compounds read low 0.993 | S. cerevisiae deletion strains, locus YOR316C, strain cot1, active compounds read low 1.01 | S. cerevisiae deletion strains, locus YPL051W, strain arl3, active compounds read low 0.985 | S. cerevisiae deletion strains, locus YPL055C, strain LGE1, active compounds read low 1.03 | S. cerevisiae deletion strains, locus YPL078C, strain atp4, active compounds read low 0.99 | S. cerevisiae deletion strains, locus YPL106C, strain sse1, active compounds read low 0.94 | S. cerevisiae deletion strains, locus YPL240C, strain hsp82, active compounds read low 0.994 | S. cerevisiae deletion strains, locus YPL241C, strain CIN2, active compounds read low 1 | S. cerevisiae deletion strains, locus YPL256C, strain CLN2, active compounds read low 0.942 | S. cerevisiae deletion strains, locus YPR119W, strain clb2, active compounds read low 1.01 | S. cerevisiae deletion strains, locus YPR141C, strain kar3, active compounds read low 1.01 | S. cerevisiae deletion strains, locus YPR163C, strain tif3, active compounds read low 1.01 | S. cerevisiae deletion strains, locus YPR167C, strain met16, active compounds read low 1.01 | S. cerevisiae deletion strains, strain wtn01, active compounds read low 1.01 | S. cerevisiae strains, strain wild type, active compounds read low 1
